The campaign covered roughly 5,500 compounds. About 2,000 (36%) were called active. Inconclusive results (about 18%) are left out. Rule as the data show it: active = normalized growth mostly below about 0.91 (no sharp cut-off); inconclusive = no clear call, values can overlap the other calls; inactive = mostly above about 0.92. Some of the results follow.
Test: chemical genetic growth profiling, strain panel (AID 1159580);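 also: tested at 20 µM; growth read once vehicle control cultures reached saturation at 30 °C; 1 = growth at the plate median or of vehicle wells; lower values mean less growth of the strain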
Details: S. cerevisiae deletion strains, growth OD

Measured: normalized growth

N[C@@H](CCC(=O)N[C@@H](CCSC(CC(=O)O)C(=O)O)C(=O)NCC(=O)O)C(=O)O (stereo not given in full)
inactive: locus YAL021C, strain ccr4, active compounds read low 0.991 | locus YAL026C, strain drs2, active compounds read low 1 | locus YAL030W, strain snc1, active compounds read low 0.992 | locus YBL061C, strain skt5, active compounds read low 0.989 | locus YBR009C, strain hhf1, active compounds read low 1.03 | locus YBR023C, strain chs3, active compounds read low 0.987 | locus YBR171W, strain sec66, active compounds read low 0.988 | locus YBR231C, strain swc5, active compounds read low 0.993 | locus YBR279W, strain paf1, active compounds read low 0.996 | locus YCL011C, strain gbp2, active compounds read low 0.995 | locus YCL016C, strain dcc1, active compounds read low 0.988 | locus YCL061C, strain MRC1, active compounds read low 1 | locus YCL069W, strain vba3, active compounds read low 0.997 | locus YCR088W, strain abp1, active compounds read low 0.988 | locus YDL005C, strain med2, active compounds read low 0.99 | locus YDL040C, strain nat1, active compounds read low 0.997 | locus YDR001C, strain nth1, active compounds read low 0.994 | locus YDR069C, strain doa4, active compounds read low 0.987 | locus YDR137W, strain rgp1, active compounds read low 0.987 | locus YDR159W, strain sac3, active compounds read low 0.996 | locus YDR195W, strain ref2 0.97 | locus YDR297W, strain sur2, active compounds read low 0.981 | locus YDR334W, strain swr1, active compounds read low 1 | locus YDR335W, strain msn5, active compounds read low 0.996 | locus YDR392W, strain spt3, active compounds read low 1.01 | locus YEL003W, strain gim4, active compounds read low 1.01 | locus YEL037C, strain rad23, active compounds read low 0.994 | locus YEL061C, strain CIN8 (second series), active compounds read low 0.998 | locus YER015W, strain faa2, active compounds read low 0.993 | locus YER016W, strain bim1, active compounds read low 0.978 | locus YER111C, strain swi4, active compounds read low 0.998 | locus YER155C, strain BEM2 (second series), active compounds read low 1.01 | locus YFR010W, strain ubp6, active compounds read low 1.02 | locus YGL167C, strain pmr1, active compounds read low 0.997 | locus YGL173C, strain kem1, active compounds read low 1.01 | locus YGL227W, strain vid30, active compounds read low 0.999 | locus YGL240W, strain doc1, active compounds read low 0.999 | locus YGL253W, strain hxk2, active compounds read low 0.991 | locus YHR013C, strain ard1, active compounds read low 1 | locus YHR027C, strain rpn1, active compounds read low 0.994 | locus YHR030C, strain SLT2, active compounds read low 0.999 | locus YHR079C, strain IRE1, active compounds read low 0.988 | locus YHR142W, strain chs7, active compounds read low 1 | locus YJL092W, strain hpr5, active compounds read low 1 | locus YJL095W, strain BCK1 (second series), active compounds read low 1.02 | locus YJL095W, strain BCK1, active compounds read low 1.01 | locus YJL115W, strain asf1, active compounds read low 1.01 | locus YJL129C, strain trk1, active compounds read low 0.99 | locus YJL154C, strain vps35, active compounds read low 0.992 | locus YJL164C, strain tpk1, active compounds read low 1.01 | locus YJL166W, strain qcr8, active compounds read low 0.994 | locus YJL187C, strain SWE1, active compounds read low 0.992 | locus YJR066W, strain TOR1, active compounds read low 0.997 | locus YKL160W, strain elf1, active compounds read low 0.984 | locus YKR026C, strain gcn3, active compounds read low 0.993 | locus YKR091W, strain srl3, active compounds read low 1 | locus YLL001W, strain dnm1, active compounds read low 1.01 | locus YLL026W, active compounds read low 1 | locus YLL041C, strain sdh2, active compounds read low 1.01 | locus YLR027C, strain aat2, active compounds read low 0.996 | locus YLR113W, strain HOG1, active compounds read low 1 | locus YLR221C, strain rsa3, active compounds read low 1.01 | locus YLR258W, strain gsy2, active compounds read low 1.01 | locus YLR262C, strain YPT6 (second series), active compounds read low 0.992 | locus YLR320W, strain mms22, active compounds read low 1.01 | locus YLR342W, strain FKS1, active compounds read low 0.99 | locus YLR357W, strain rsc2, active compounds read low 0.996 | locus YLR370C, strain arc18, active compounds read low 0.997 | locus YLR384C, strain iki3, active compounds read low 0.964 | locus YML120C, strain ndi1, active compounds read low 0.993 | locus YMR058W, strain fet3, active compounds read low 0.991 | locus YMR125W, strain sto1, active compounds read low 1.01 | locus YMR129W, active compounds read low 0.99 | locus YMR205C, strain PFK2, active compounds read low 1 | locus YMR231W, strain pep5, active compounds read low 0.995 | locus YNL071W, strain lat1, active compounds read low 1.01 | locus YNL183C, strain NPR1, active compounds read low 0.937 | locus YNL209W, strain ssb2, active compounds read low 0.981 | locus YNL248C, strain rpa49, active compounds read low 1.02 | locus YNL322C, strain KRE1 (second series), active compounds read low 0.979 | locus YNR049C, strain mso1, active compounds read low 0.997 | locus YOR001W, strain rrp6, active compounds read low 1.02 | locus YOR070C, strain gyp1, active compounds read low 0.999 | locus YOR080W, strain dia2, active compounds read low 0.982 | locus YOR083W, strain WHI5, active compounds read low 0.985 | locus YOR106W, strain vam3, active compounds read low 0.976 | locus YOR231W, strain MKK1, active compounds read low 0.991 | locus YOR265W, strain rbl2, active compounds read low 0.998 | locus YOR270C, strain vph1, active compounds read low 1.07 | locus YOR290C, strain snf2, active compounds read low 0.994 | locus YPL051W, strain arl3, active compounds read low 1 | locus YPL078C, strain atp4, active compounds read low 0.986 | locus YPL106C, strain sse1, active compounds read low 0.971 | locus YPL240C, strain hsp82, active compounds read low 1.01 | locus YPL256C, strain CLN2, active compounds read low 0.988

From PubChem BioAssay AID1159580 (chemical genetic matrix, 2015)
